About 83,000 compounds went through this panel and 20% of them were active in at least one assay; those are over-represented in the sample as a whole.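 How to read the values: 0–100, growth inhibition (40 = 60% inhibited); 0, no net growth; -100 to 0, cell death (-40 = 40% of starting cells died; -100 = all dead).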 Unmarked numbers belong to inactive results.

This assay concerns NCI-H23 lung. Description: NCI-60 one-dose screen, 48 h (100 = growth as untreated, 0 = no growth, -100 = all killed). The following applies: 10 µM unless noted. On the procedure:
Growth inhibition of the NCI-H23 human Non-Small Cell Lung tumor cell line is measured as a screen for anti-cancer activity. Cells are grown in 96 well plates and exposed to the test compound for 48 hours. Compounds are tested at a single concentration, which is 10^-5 M for most compounds. The reported endpoint is percent growth (GI% or GIPRCNT), where numbers from 0 - 100% represent growth inhibition, and numbers from -100% - 0 represent cell death. For example, a value of 40 represents 60% growth inhibition. A value of 0 means no net growth occurred over the course of the experiment. A value of -40 indicates 40% of cells at the beginning of the experiment died by the end of the experiment. A value of -100 means all cells are dead at the end of the experiment.
NCI-60 Human Tumor Cell Lines Screen was performed using the standard one-dose NCI protocol, which is described in more detail at https://dtp.cancer.gov/discovery_development/nci-60/default.htm.
Compounds with GIPRCNT values below 10 were considered active. Activity score was based on GIPRCNT using the following formula: […]
Score is 0 for GIPRCNT values of 100 or above, 50 for GIPRCNT values of 0, and 100 for GIPRCNT values of -100.
Consider `CCOC(=O)c1ccc(C(C)(C)C)cc1`, for which the growth is 102%. On to `CCOC(=O)c1c(C)[nH]c(C)c1C=O`, for which the growth is 98.8%. With `Cc1cc2c3ccc(C)[n+](C)c3ccc2n1C`, the growth is 23.3%.

For `CCN(CC)CCCC(C)NC(=S)N/N=C(\C)c1ccccn1` (stereo not given), the growth was 73.1%.

Regarding `CCOC(=O)C(COS(C)(=O)=O)(COS(C)(=O)=O)C(=O)OCC`, the growth is 99.5%. As for `CCCc1cccc(CCC)c1NC(=O)Nc1cc(Cl)cc(Cl)c1`, the growth is 101%.

Take `CC(=O)c1cccs1`: the growth is 93.8%. For the compound `CCOC(=O)/C(C#N)=C\c1c[nH]c2ccccc12`, the growth is 86.5%. In the case of `C[n+]1cc2cc3c(cc2c2ccccc21)OCO3`, the growth was 42.7%. With `O=C(O)c1cc(I)ccc1O`, the growth was 103%. For `Cc1[nH]c(=S)[nH]c(=O)c1C`, the growth is 101%. The value for `COc1nc(Nc2cccc(C(F)(F)F)c2)nc(OC)n1` was 97.2%; that for `O=C1Nc2ccccc2/C1=C\c1ccccc1O` was 82.6%; that for `Nc1cc(N)ncn1` was 95.1%. The value for `Cc1cccc(C)c1NC(=S)/N=C\c1c(O)[nH]c(=O)[nH]c1=O` was 104%.

Take `COc1cc(-c2ccc(NC(=O)CC(C)=O)c(OC)c2)ccc1NC(=O)CC(C)=O`: the growth was 96%. Regarding `C=CCC(O)C=C` (stereo not given), the growth was 101%. As for `O=C(CCl)Oc1ccc([N+](=O)[O-])cc1`, the growth is 108%. The value for `O=C(O)c1ccc([N+](=O)[O-])cc1S(=O)(=O)O` was 104%; that for `Cn1c(=O)c2[nH]c(CCCCC(=O)O)nc2n(C)c1=O` was 114%. Under `CC1(C)OC(=O)CC1=O` stands 98.6%.

`O=C1NC(=O)/C(=C\c2ccncc2)N1`: the growth was 102%.

Take `CCC12OC(COc3ccccc3)CN1CCN2c1ccccc1` (stereo not given): the growth was 98.2% [100 µM].

For `O=C1C=C(c2ccccc2)C(O)(c2ccccc2)C1` (stereo not given), the growth is 99.1%. The value for `Cc1ccccc1CC(N)C(=O)O` (stereo not given) was 98.2%; that for `NCCCN1CCCC1=O` was 101%. The value for `COc1cccc2c1Cc1ccccc1-2` was 94.9%; that for `Oc1ccc(CCC2CCNc3ccccc32)cc1` (stereo not given) was 65.3%. On to `CCOC(=O)Nc1nccs1`, for which the growth is 112%. The value for `CC(=O)NC(O)C(Cl)Cl` (stereo not given) was 91.8%; that for `CC1(C)CC(=O)C=C(N)C1` was 88.1%.

For `CCOS(=O)(=O)c1ccc([N+](=O)[O-])cc1`, the growth is 101%. Under `CSCC[C@@H]1C(=O)N(C)[C@H](C(C)(C)C)N1C(=O)c1ccccc1` stands 101%; under `CC(C)NC(=O)OCc1c(COC(=O)NC(C)C)c(-c2ccc(Cl)cc2)n2c1CCC2`, 36.5%; under `O=C(OCC1CCCO1)c1ccc([N+](=O)[O-])cc1` (stereo not given), 105%.

Regarding `Cc1ccc(C2CCCCC2)cc1Br`, the growth is 105%.

For `CCOc1ccc(C(=O)NCC(C)C)cc1`, the growth was 107%. With `C=CCC(OC(C)=O)c1ccc(C(C)C)cc1` (stereo not given), the growth was 108%. In the case of `CC(=O)Nc1ccc(/C=C2\SC(=S)N(/C=C(\C(C)=O)C(N)=O)C2=O)cc1`, the growth is 97.5%. The value for `OCc1cccnc1` was 100%.

These data come from PubChem BioAssay (NCI).
